Experimental data: PubChem BioAssay AID624483 (NMMLSC, 2012)
Out of some 360,000 compounds screened, about 11,000 (3.1%) were called active. Inconclusive results (about 2%) are left out. Many of the other results were omitted from the sample, so actives are more common in it than they were. A number with no mark means an inactive call. Rule as the data show it: active = fluorescence intensity above about 16000; inconclusive = no clear call, values can overlap the other calls; inactive = below that.

assay: compound fluorescence in toxin protease inhibitor counterscreen, primary screen, artefact control for toxin protease inhibitor project, biochemical, multiplex microsphere, HTS (AID 624483); details: compound autofluorescence counterscreen, microsphere flow cytometry; active compounds read high

| SMILES | fluorescence intensity |
| --- | --- |
| NS(=O)(=O)c1ccc(NC2=CC(c3ccc(F)cc3)N(c3ccc(S(N)(=O)=O)cc3)C2=O)cc1 (stereo unspecified) | 4340 |
| Clc1ccc(CSc2nnc([C@@H]3CCCN3)o2)cc1 | 6580 |
| CCOC(=O)c1c(NC(=O)CSc2nccc(=O)[nH]2)sc(C)c1C | 4560 |
| CCOC(=O)C1C(=O)NCC1c1ccccc1 (stereo unspecified) | 9370 |
| Cc1cccc(-c2cnc(C(O)c3cc(C)cc(C)c3)[nH]2)c1 (stereo unspecified) | 3860 |
| CCOc1ccccc1C1C(C(=O)OC)=CN(C)C=C1C(=O)OC | 19700 (active) |
| COc1ccc(C)cc1S(=O)(=O)Nc1cccc(Cl)c1Cl | 2450 |
| CC1(C(=O)NS(=O)(=O)c2ccccc2)CCN1C(=O)c1ccccc1 (stereo unspecified) | 3830 |
| CCOC(=O)C(Sc1ncc(C#N)c(N)n1)C(C)C (stereo unspecified) | 2490 |
| N#C/C(=C/c1cccc([N+](=O)[O-])c1)c1nnc2n1CCCCC2 | 1990 |
| O=C1CCC(C(=O)N2CCC(O)(c3ccccc3)CC2)CN1CCc1ccccc1 (stereo unspecified) | 5620 |
| Cc1ccc(CN2CCN(c3ccccc3Cl)CC2)o1 | 3970 |
| Cn1c(=O)cc(OCCCC(=O)N2CCN(c3ccccn3)CC2)c2ccccc21 | 19100 (active) |
| COCc1[nH]nc2c1C(C1C=CCCC1)C(C#N)=C(N)O2 (stereo unspecified) | 11600 |
| Cc1occc1C(=O)NC1CCCN(Cc2ccc(CC(C)C)cc2)C1 (stereo unspecified) | 7560 |
| COc1ccc(C(O)c2nc(-c3ccc4c(c3)OCO4)cs2)cc1 (stereo unspecified) | 2970 |
| CC(Oc1ccc(Cl)cc1)C(=O)Nc1ncccn1 (stereo unspecified) | 6780 |
| CC[C@]12c3[nH]c4cc(CCC(=O)N(C)C)ccc4c3CCN1C(=O)[C@@H](CC(=O)NCCCn1ccnc1)C[C@@H]2C(=O)N1CCN(C(=O)C2CC2)CC1 | 3900 |
| CCc1sc(C(=O)N2CCN(CC(=O)Nc3cccc(F)c3)CC2)cc1C | 3730 |
| O=C1NC2(CCCCC2)N=C1c1ccccc1 | 24900 (active) |
| COc1ccc(-c2nnn(Cc3nc(N)nc(N4CCCCC4)n3)n2)cc1 | 4610 |
| COc1cc(C=C(OC(C)=O)c2ccc3c(c2)OCO3)cc(OC)c1OC | 6370 |
| CCCCCc1c(-c2ccc(OC)c(OC)c2)ncn1CCc1ccccc1OC | 6300 |
| CN1CCN(S(=O)(=O)c2ccc3[nH]cc(C(=O)O)c(=O)c3c2)CC1 | 21500 (active) |

| SMILES | fluorescence intensity |
| --- | --- |
| CC(C)c1cccc(C(C)C)c1Nc1cn[nH]c1 | 6170 |
| O=S1(=O)CC(N2CCN(Cc3ccccc3F)CC2)CN1Cc1cn(Cc2cccc(C(F)(F)F)c2)nn1 (stereo unspecified) | 4150 |
| COC(=O)C1=C(N)Oc2c(oc(CO)cc2=O)C1c1c(F)cccc1Cl (stereo unspecified) | 3610 |
| NC(=O)COC(=O)c1cc(S(=O)(=O)N2CCN(c3ccccc3)CC2)ccc1Cl | 2210 |
| CCCNC(=S)N1CCCC(c2nc3ccccc3[nH]2)C1 (stereo unspecified) | 4060 |
| CCCCn1c(SCC(=O)NCCc2ccc(OC)c(OC)c2)nc2c1c(=O)n(C)c(=O)n2C | 22600 (active) |
| CCC(C)(C)C1CCC(=NNC(=O)c2ccc(Br)o2)CC1 (stereo unspecified) | 2520 |
| CCn1ncc(C2=NOC(C(=O)N3CCN(c4ccccc4)CC3)C2)c1C (stereo unspecified) | 9650 |
| O=c1c2ccccc2[nH]c(=S)n1-c1cccc(Cl)c1 | 4010 |
| CCN(CC)C(=O)c1ccc(NC(=O)c2cc(-n3cnnc3)ccc2Cl)cc1 | 23800 (active) |
| CC1=C(C(N)=O)C(c2ccc(F)cc2)n2nc(CCCO)nc2N1 (stereo unspecified) | 3660 |
| CC(=O)c1cccc(-c2cnc3c(NC=O)cc(-c4ccc(N(C)C)cc4)cn23)c1 | 3260 |
| CCOC(=O)N1CCC(Nc2c(NCCN3CCN(c4cccc(Cl)c4)CC3)c(=O)c2=O)CC1 | 4590 |
| COc1ccc(C(=O)CN(C(=O)c2ccc(Cl)cc2)N2C(=O)c3ccccc3C2=O)cc1 | 17500 (active) |
| NNC(=O)CSc1nnc(-c2ccccc2)n1-c1ccccc1 | 3710 |
| CCOc1cccc(OCCCOc2cccc3cccnc23)c1 | 2100 |
| CCCCNc1nc2c(c(=O)[nH]c(=O)n2C)n1CCOc1ccccc1 | 20600 (active) |
| COc1ccc(N2C(=O)c3ccccc3NC2c2ccc(OC)c(CN3CCOCC3)c2)cc1 (stereo unspecified) | 4330 |
| CC(=O)N1CCN(C(=O)c2cc(-c3ccc(C)o3)nc3ccccc23)CC1 | 7930 |
| O=C(NCc1ccco1)c1cc2sccc2n1Cc1ccc(F)cc1 | 20800 (active) |
| CCCNC(=O)C1(C)CCN(C(=O)c2ccc(F)cc2Cl)C1 (stereo unspecified) | 2840 |
| CCN(CC)CCNc1nc(-c2ccc(OC(F)F)cc2)c(C)s1 | 4700 |
| C/C(COc1ccccc1)=N\NC(=O)c1nnn(-c2nonc2N)c1-c1ccc(C)cc1 | 2830 |
| CC(=O)OC[C@@H]1CN(Cc2ccccc2)C[C@H](n2cnc3c(NCc4ccco4)ncnc32)O1 | 3590 |

| SMILES | fluorescence intensity |
| --- | --- |
| O=C(N/N=C/c1sc(N2CCCCC2)nc1-c1cccs1)c1cccnc1 | 16400 (active) |
| COC(=O)[C@@]1(Sc2ccc(C)cc2)CC(=O)N(c2cccc(SC)c2)[C@@H]1c1ccccc1 | 4090 |
| COC(=O)[C@]12CCCCC=C1N(Cc1ccco1)C(=O)[C@H](CC(=O)NCCCCc1ccccc1)C2 | 5100 |
| CCOC(=O)CNC(=O)CSc1nc2cccnc2n1CC | 4460 |
| N#C/C=C\Oc1ccc(Cl)cc1N | 23100 (active) |
| COC(=O)c1cccc(NC(=O)CSc2nc(C)cc(=O)[nH]2)c1 | 19300 (active) |
| Cc1cn([C@H]2C[C@H](O)[C@@H](/C=C/C(=O)NCCCc3ccccc3)O2)c(=O)[nH]c1=O | 4330 |
| CC(NC(=O)CN(C)S(=O)(=O)c1ccc(F)cc1)C1CC2CCC1C2 (stereo unspecified) | 3360 |
| CCCOc1ccccc1C1CC(=O)Nc2cc3c(cc21)OCO3 (stereo unspecified) | 3540 |
| Cc1cc(C(=O)N2CCN(c3ccccn3)CC2)c(C)o1 | 21600 (active) |
| COc1ccc(C)cc1NC(=O)CSc1ccc(Cl)cc1 | 2540 |
| CCOc1cccc(-c2nn3c(-c4ccccn4)nnc3s2)c1 | 16800 (active) |
| Cn1c(=O)[nH]c(=O)c2c1nc(Br)n2CCCCSc1nc2ccccc2o1 | 24200 (active) |
| CC1(C(=O)Nc2cccc3c2CCCC3)CCN1C(=O)CCc1ccc(Cl)cc1Cl (stereo unspecified) | 3570 |
| CCOC(=O)CSc1nnc(CNC(=O)c2cccs2)n1-c1ccccc1 | 24300 (active) |
| Cc1cc(C)cc(OCC(=O)Nc2cc(NC(=O)COc3cc(C)cc(C)c3)cc(C(=O)O)c2)c1 | 3790 |
| CC(C)(C)S(=O)N1Cc2cc(C(=O)NCCCN3CCOCC3)nc(-c3cccc(-c4cc5ccccc5o4)c3)c2[C@H]1CCO (stereo partly specified) | 4620 |
| O=C1C(Sc2cccc(F)c2)=C[C@@]2(O)CC[C@@H](O)[C@]1(Sc1cccc(F)c1)[C@H]2O | 5520 |
| CCCCCn1nnnc1-c1nc2cc3ccccc3cc2[nH]c1=O | 5190 |
| Nc1ncnc2c1ncn2[C@@H]1O[C@H](C(=O)N2CCSC2)[C@@H](O)[C@H]1O | 5590 |
| O=C(CCc1nc2sc3c(c2c(=O)[nH]1)CCCC3)NCC(=O)Nc1ccccc1Br | 3820 |
| COc1ccc(C2=Nc3ccccc3NC(=O)C2N(C(=O)c2cc3ccccc3[nH]2)c2ccccc2)cc1 (stereo unspecified) | 6050 |
| Brc1ccc(-c2nnc(-c3ccccc3)o2)o1 | 24200 (active) |
| NC(=O)COc1ccc2c3c(c(=O)oc2c1)CCCCC3 | 24300 (active) |

| SMILES | fluorescence intensity |
| --- | --- |
| Cc1noc(C)c1S(=O)(=O)N(C)C[C@H]1OCCCC[C@@H](C)Oc2ccc(NC(=O)CCCN(C)C)cc2C(=O)N([C@H](C)CO)C[C@@H]1C | 3820 |
| O=C(O)CCn1c(Cc2ccccc2)nc2ccccc21 | 4070 |
| CS(=O)(=O)Nc1cccc(C2=NN(S(=O)(=O)c3ccccc3)C(c3cccs3)C2)c1 (stereo unspecified) | 8170 |
| Cc1ccc(CNC(=O)CCNS(=O)(=O)c2ccc(Br)s2)cc1 | 3440 |
| CCn1c(O)c(N=NC(=O)c2cccc(S(=O)(=O)N3CCCCC3)c2)c2ccccc21 | 2120 |
| Cc1cccc(CCNS(=O)(=O)c2ccc3c(c2)NC(=O)CO3)c1 | 6090 |
| CC(C)(C)NC(=O)c1cc(NC(=O)c2ccco2)cc(NC(=O)c2ccco2)c1 | 3040 |
| COc1ccc(-c2cc(C(=O)N3CCN(c4ccc(F)cc4)CC3)no2)cc1 | 6330 |
| Cc1ccnc(SCCn2c(Br)nc3c2c(=O)[nH]c(=O)n3C)n1 | 2110 |
| CC1(C(=O)NS(=O)(=O)c2ccc3ccccc3c2)CCN1C(=O)C1(c2ccc(Cl)cc2)CCC1 (stereo unspecified) | 3400 |
| CNC(=O)c1csc(-c2ccccc2)n1 | 22300 (active) |
| O=C1CCCC2=C1C(c1cccs1)n1nc(SCc3ccccc3)nc1N2 (stereo unspecified) | 23700 (active) |
| Cc1nn(-c2ncc(C(F)(F)F)cc2Cl)c(=O)n1-c1ccccc1 | 2340 |
| CCOc1ccc(OCC)c(NC(=O)CCS(=O)(=O)c2ccc(C)cc2)c1 | 3840 |
| CCn1c(=N)c(S(=O)(=O)c2ccc(F)cc2)cc2c(=O)n3ccccc3nc21 | 2990 |
| CCOC(=O)c1ccc(N2C(=O)CC(N3CCC(C(=O)OCC)CC3)C2=O)cc1 (stereo unspecified) | 2510 |
| CCCCc1c(O)nc2n(c1=O)CCS2 | 22100 (active) |
| CC(=O)N/N=C(\C)c1ccc(Br)cc1Br | 4300 |
| COc1ccc(NC(=O)NCc2ccc3c(c2)OCO3)c(OC)c1 | 5960 |
| Cc1cccc(NC(=O)C2CCCN2S(=O)(=O)c2ccc(F)cc2)c1C (stereo unspecified) | 12300 |
| COC(=O)c1ccc(S(=O)(=O)N(CCO)Cc2ccccc2)n1C | 5690 |
| Cc1onc(-c2ccccc2)c1C(=O)N1CCN(S(=O)(=O)c2ccccc2C(F)(F)F)CC1 | 3570 |
| CN(CC(=O)Nc1ccccc1Cl)C(=O)COc1cccc2c1OC(C)(C)C2 | 5770 |
| COc1ccc(C2CC(c3cccc(OC)c3)=NN2c2ccc(S(N)(=O)=O)cc2)cc1 (stereo unspecified) | 3270 |
